This is an account of results in the supplement of paper PMC7858590.

± gives the standard deviation of the averaged measurements. The full ranking holds about 3,800 compounds; the median of “cell shape (eccentricity) Z-score vs DMSO control” is about 1.1, and the lowest 2% start at about -4.7. The sample as a whole holds a higher share of the lowest values than the screen did.

The assay concerns human monocyte-derived macrophages (M0). Nature of the assay: cell shape (eccentricity) Z-score vs DMSO control; higher = more elongated, M2-like morphology. As to conditions: 20 µM; 24 h; macrophage state: M0 (M-CSF). How it is done:
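Primary human monocyte-derived macrophages (M-CSF differentiated, pooled from 4 donors, 5000 cells/well in 384-well plates) were treated with each compound at 20 uM for 24 h, then fixed and stained with phalloidin/DAPI and imaged on an Opera Phenix (6 fields, about 1000 cells/well). Cell eccentricity was measured with CellProfiler, and a Z-score (t-test) was computed against 4 DMSO control wells in the same row. Negative values mean round (M1-like) cells and positive values mean elongated (M2-like) cells; the paper's hit cutoffs are Z <= -4 (M1) and Z >= 6 (M2). Scale: negative = round, M1-like.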
Regarding `Cc1c(C(=O)c2cccc3ccccc23)c2cccc3c2n1[C@H](CN1CCOCC1)CO3`, the “cell shape (Z-score)” value is -5.15. The same measure for `O=C(N[C@H]1CN2CCC1CC2)c1ccc(Cl)cc1`: 1.37; for `C[C@H]1O[C@@H](O[C@H]2CC[C@]3(CO)C4CC[C@]5(C)[C@@H](C6=CC(=O)OC6)CC[C@]5(O)C4CC[C@H]3C2)[C@H](O)[C@H](O)[C@@H]1O` (stereo not given in full): 1.31; for `COc1cc([C@@H]2c3cc4c(cc3[C@H](OC(C)=O)[C@H]3COC(=O)[C@H]23)OCO4)cc(OC)c1OC`: 9.18. Consider `CCCn1c(C)c(C(=O)c2cccc3ccccc23)c2ccccc21`, for which the “cell shape (Z-score)” value worked out at 1.57. In the case of `CC1=CC(=O)c2c(O)cccc2C1=O`, the “cell shape (Z-score)” value was -4.68. The same measure for `CN(C)C(=O)Oc1cc(OC(=O)N(C)C)cc(C(O)CNC(C)(C)C)c1` (stereo not given): 2.11. To `CN1c2ccccc2C(NCCCCCCC(=O)O)c2ccc(Cl)cc2S1(=O)=O` (stereo not given) belongs 0.787; to `Cc1ccc2c(c1)Cc1c(C(=O)NC3CCCCC3)nn(-c3ccc(Cl)cc3Cl)c1-2`, 2.43; to `CN1CCc2cc3c(cc2[C@H]1C1OC(=O)c2c1ccc1c2OCO1)OCO3` (stereo not given in full), 0.327.

As to `COc1ccc2c(c1O)-c1cc(O)cc3c1[C@@H](C2)N(C)CC3`, the “cell shape (Z-score)” value is 0.611. To `CC(C)c1c(CN(C)C(C)Cc2ccccc2)n(C)n(-c2ccccc2)c1=O` (stereo not given) belongs 2.2. To `CC12C(=O)OC(=O)C1(C)C1CCC2O1` (stereo not given) belongs -12.8.

Regarding `CC(=O)O[C@@H]1CC2C(C)(C)C(=O)C=C[C@]2(C)C2CC[C@]3(C)C(=CC(=O)O[C@H]3c3ccoc3)[C@@]21C` (stereo not given in full), the “cell shape (Z-score)” value is -6.06. Take `COc1ccc2c(c1)[nH]c1c(C)nccc12`: the “cell shape (Z-score)” value was -5.5.

For `Fc1ccc(C(OCCN2CCN(CC=Cc3ccccc3)CC2)c2ccc(F)cc2)cc1`, the “cell shape (Z-score)” value is -4.91.

As for `CO[C@@H]1[C@H](O)[C@@H](O[C@@H]2C[C@H]3CC[C@@H]4C(CC[C@]5(C)[C@@H](C6=CC(=O)OC6)CC[C@]45O)[C@@]3(C)[C@H](O)C2)O[C@H](C)[C@@H]1O[C@@H]1O[C@H](CO)[C@@H](O)[C@H](O)[C@H]1O` (stereo not given in full), the “cell shape (Z-score)” value was -2.59 ± 0.87. As for `CC(C)(C)c1cc(C=C(C#N)C#N)cc(C(C)(C)C)c1O`, the “cell shape (Z-score)” value was determined as -0.65. To `CCCN(CCC)C1CCc2c(OC)cccc2C1C` (stereo not given) belongs 4.87. To `CC(C)CC1C(=O)N2CCC[C@H]2C2(O)O[C@](NC(=O)C3C=C4c5cccc6[nH]c(Br)c(c56)C[C@H]4N(C)C3)(C(C)C)C(=O)N12` (stereo not given in full) belongs 4.71; to `O=C(Cc1ccc(Cl)c(Cl)c1)N1CCCCC1CN1CCCC1` (stereo not given), -0.746; to `CC(=Cc1csc(C)n1)[C@H]1C[C@@H]2O[C@]2(C)CCC[C@H](C)[C@H](O)[C@@H](C)C(=O)C(C)(C)[C@@H](O)CC(=O)O1`, 0.111. The same measure for `N#CC(C#N)=Cc1cc(O)c(O)c([N+](=O)[O-])c1`: -0.026; for `O=C1c2ccccc2C(=O)c2ccccc21`: 1.99.

As for `CC[C@@H](C(=O)[C@@H](C)[C@@H](O)[C@H](C)[C@@H]1O[C@@H]([C@@H](CC)C(=O)O)CC[C@@H]1C)[C@H]1OC2(C=C[C@@H](O)[C@]3(CC[C@@](C)(C4CC[C@](O)(CC)[C@H](C)O4)O3)O2)[C@H](C)C[C@@H]1C` (stereo not given in full), the “cell shape (Z-score)” value was 1.16.

Turning to `O=C1Nc2ccccc2C2(CCN(CCc3ccc(C(F)(F)F)cc3)CC2)O1`, the “cell shape (Z-score)” value was -0.107.

`O=c1ccc2cc(O[C@@H]3O[C@H](CO)[C@@H](O)[C@H](O)[C@H]3O)c(O)cc2o1`: the “cell shape (Z-score)” value was 2.48.

Regarding `COc1ccc2c3c([nH]c2c1)[C@H](CC(C)C)N1C(=O)[C@H](CCC(=O)OC(C)(C)C)NC(=O)[C@@H]1C3`, the “cell shape (Z-score)” value was 9.45. In the case of `CN1C[C@H](C(=O)N[C@]2(C)O[C@@]3(O)[C@@H]4CCCN4C(=O)[C@H](Cc4ccccc4)N3C2=O)C[C@@H]2c3cccc4[nH]cc(c34)C[C@H]21`, the “cell shape (Z-score)” value amounted to 3.57. The same measure for `COc1cc2c(c(OC)c1OC)-c1ccc(OC)c(=O)cc1C(NC(C)=O)CC2` (stereo not given): 8.73; for `c1ccc2c(c1)[I+]c1ccccc1-2`: -7.52. To `C=CCC1(C(C)CCC)C(=O)N=C(S)NC1=O` (stereo not given) belongs 2.85; to `CC(=O)O[C@@H]1C[C@@]2(C)[C@H](c3ccoc3)C[C@H]3O[C@]32[C@]2(C)C(=O)C(=O)C3C(C)(C)C(=O)C=C[C@]3(C)C12` (stereo not given in full), -3.62. To `O=c1[nH]c2ccccc2n1CCCN1CCC(n2c(=O)[nH]c3cc(Cl)ccc32)CC1` belongs -1.03; to `C=CCN1C[C@H](C)N([C@H](c2ccc(C(=O)N(CC)CC)cc2)c2cccc(O)c2)C[C@H]1C`, 1.38; to `CN([N+][O-])c1cc(O)ccc1O`, -4.54.

Turning to `CC(C)(O)/C=C/C(=O)[C@](C)(O)C1[C@H](O)C[C@@]2(C)C3CC=C4C(CC(=O)C(=O)C4(C)C)[C@]3(C)C(=O)C[C@]12C` (stereo not given in full), the “cell shape (Z-score)” value is -23.9.

For the compound `Fc1ccc(C(OCCN2CCN(CCCc3ccccc3)CC2)c2ccc(F)cc2)cc1`, the “cell shape (Z-score)” value was found to be -0.302.

On to `CCCCC/C=C\C/C=C\C/C=C\C/C=C\CCCC(=O)NCc1ccc(O)c(OC)c1`, for which the “cell shape (Z-score)” value is -0.144.

For the compound `CC(C)NCC(O)c1ccc(N)c(C#N)c1` (stereo not given), the “cell shape (Z-score)” value is -0.285. For the compound `C(=C\c1ccccc1)/CN1CCN(CCOC(c2ccccc2)c2ccccc2)CC1`, the “cell shape (Z-score)” value is -5.62. Turning to `COc1cc(Br)c(OC)c2c1C(CN)C2` (stereo not given), the “cell shape (Z-score)” value is -4.96.

As for `c1cncc(C2=NCCC2)c1`, the “cell shape (Z-score)” value was found to be 0.998. The same measure for `C[C@]12CCC3C(CC[C@]4(O)C[C@@H](O)CC[C@]34C=O)[C@@]1(O)CCC2C1=CC(=O)OC1` (stereo not given in full): -3.05. The same measure for `Cc1c(C(=O)c2cccc3ccccc23)c2cccc3c2n1[C@@H](CN1CCOCC1)CO3`: 3.85; for `CC(C)[C@]12O[C@H]1[C@@H]1O[C@]13[C@]1(O[C@H]1CC1C4=C(CC[C@@]13C)C(=O)OC4)[C@@H]2O` (stereo not given in full): 8.48. To `CC(C)(O)CCC(=O)[C@](C)(O)[C@H]1[C@H](O)C[C@@]2(C)[C@@H]3CC=C4C(C=C(O[C@@H]5O[C@H](CO)[C@@H](O)[C@H](O)[C@H]5O)C(=O)C4(C)C)[C@]3(C)C(=O)C[C@]12C` (stereo not given in full) belongs 1.51; to `C[C@H]1O[C@@H](O[C@H]2CC[C@]3(CO)C4CC[C@]5(C)[C@@H](C6=CC(=O)OC6)CC[C@]5(O)[C@@H]4CC[C@H]3C2)[C@H](O)[C@H](O)[C@@H]1O[C@@H]1O[C@H](CO)[C@@H](O)[C@H](O)[C@H]1O` (stereo not given in full), -6; to `CC1(C)C(=O)C=C[C@@]2(C)C1C[C@@H](O)[C@]1(C)C2CC[C@@]2(C)[C@H](c3ccoc3)OC(=O)[C@H]3O[C@]321` (stereo not given in full), 1.86. In the case of `O=C1NCN(c2ccccc2)C12CCN(CCCOc1ccc(F)cc1)CC2`, the “cell shape (Z-score)” value was determined as 1.17.

For `Cc1c([N+](=O)[O-])oc2ccc3ccccc3c12`, the “cell shape (Z-score)” value is -0.364. The same measure for `C=C1[C@@H](C)[C@H]2[C@H](Cc3ccccc3)NC(=O)[C@]23OC(=O)/C=C/[C@H](O)CCC[C@@H](C)C/C=C/[C@H]3[C@@H]1O`: -24.4; for `Clc1ccc(C(OCCN2CCCCC2)c2ccccc2)cc1` (stereo not given): 9.16; for `CCNC(=O)C1OC(n2cnc3c(N)ncnc32)C(O)C1O` (stereo not given): 4.21. `C=C[C@H]1C[N@@]2CC[C@H]1C[C@H]2[C@H](O)c1ccnc2ccccc12`: the “cell shape (Z-score)” value is 2.46.

For the compound `c1ccc(CCCN2CCN(CCOC(c3ccccc3)c3ccccc3)CC2)cc1`, the “cell shape (Z-score)” value came out at 4.69.

Turning to `CC(N)Cn1ccc2cc(F)c(Cl)cc21` (stereo not given), the “cell shape (Z-score)” value came out at 0.211. The same measure for `C(=Cc1ccccc1)CN1CCN(CCOC(c2ccccc2)c2ccccc2)CC1`: 1.98.

`O=c1[nH]c2ccccc2n1C1CCN(CCCC(c2ccc(F)cc2)c2ccc(F)cc2)CC1`: the “cell shape (Z-score)” value was -6.33. To `C/C=C/c1ccc2c(c1)OCO2` belongs 2.7. To `C[C@@]12C[C@@H](c3ccoc3)OC(=O)C1CC[C@]1(C)[C@H]2[C@H]2C=C[C@]1(O)C(=O)O2` (stereo not given in full) belongs -0.795; to `CCOC(=O)c1ncn2c1CN(C)C(=O)c1cc(N=[N+]=[N-])ccc1-2`, 2.52. To `CC(=O)O[C@@H](c1nc2ccccc2c(=O)n1[C@@H]1C[C@@]2(OC1=O)c1ccccc1N1C(=O)[C@H](C)N(O)[C@@H]12)C(C)C` belongs 2.14. Take `CC(=O)O[C@H]1C[C@@H](OC(C)=O)C(C)(C)C2C[C@@H](OC(C)=O)[C@]3(C)C(CC[C@@]4(C)[C@H](c5ccoc5)C(=O)[C@H]5O[C@]543)[C@]21C` (stereo not given in full): the “cell shape (Z-score)” value was determined as 0.275. To `CC(C)(O)c1cc(O)c2c(c1)CCC1C(C)(C(=O)O)CCCC21C` (stereo not given) belongs 0.93.
